# IkB signaling: suppresses IkB signaling in ABC-DLBCL reporter cells | ABC-DLBCL IkBa-CBG/CBR dual luciferase ratio, 4 h; response scale: scaled: untreated 0%, proteasome inhibitor 100% | Potency, µM (doses to about 57.1 µM), for inactives: top-dose IkBa stabilization activation | 110,000 tested, 0.04% active | AID 445; active = well fitted curve in the direction sought with a large enough effect in the signal ratio, not every such curve was filed as active; inconclusive = small, poorly fitted or top-dose-only effect, or a change in a side signal; the % refers to the signal ratio;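 also: the direction sought is a rising ratio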
#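 In this assay, an IκBα–CBG68 fusion accumulates when IKK-driven degradation is blocked; native CBR normalizes for cell number. OCI-Ly3 cells were treated 4 h with compound and doxycycline, then green and red light read after Chroma-Glo addition.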
# p53ts 32C kill: p53ts cell cytotoxicity, permissive temperature; H1299-p53A138V at 32C, ATP luminescence viability, 24 h; 130,000 tested, 0.93% active; Potency, µM (highest dose often 46.1 µM), for the others: at the top dose activity change, negative = cytotoxicity, hits mostly cytotoxic;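 also: 0% = DMSO and -100% = full killing by reference compound; nearly all actives have a fitted effect of over 55% in size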
#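 H1299-p53 A138V cells (temperature-sensitive p53) exposed 24 h to up to 46 uM compound at 32C, where p53 is wild-type in conformation. Viability read as ATP luminescence and normalised to DMSO and 100 uM tamoxifen. AC50 fitted with the Hill equation.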
# Peg3 imprint: inducers of genomic imprint erasure in mouse ES cells; AID 1948; Potency, µM (highest dose often 60.7 µM), inactives show at the top dose activity change, positive = activation, actives largely listed as activators; mouse ES Peg3-LacZ reporter, beta-gal luminescence, 40 h; 110,000 tested, 0.02% active
#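 Imprint erasure is scored as LacZ activity from the silenced maternal Peg3 allele in feeder-free female ES cells cultured 40 h with LIF. Luminescence is normalized to in-plate negative controls and fitted to the Hill equation.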
# p53ts 39C tox: p53ts cell cytotoxicity, nonpermissive temperature. Potency, µM (top dose mostly 46.1 µM), for the others: at the highest dose activity change, negative = cell killing, actives largely listed as cytotoxic. 130,000 tested, 1.5% active. H1299-p53A138V viability at 39C, ATP luminescence, 24 h. AID 902; also: % is scaled to controls: 0 for no effect and ±100 for the full control effect; nearly all actives have a fitted effect of over 55% in size
# An asterisk follows results filed as active; ? = inconclusive; · = no result shown; [ ] = another dose, or the depositor's remark. Most compounds without a hit are left out; they make up all but 1.7% or so of the library. Unless noted, calls follow the shape of the dose curve; as a rule, active = well fitted curve in the direction sought with a large enough effect; inconclusive = small, poorly fitted or top-dose-only effect, or another doubt; inactive = no such curve, though single readings can be large; an effect the other way counts as inactive or inconclusive. Potency is read from the fitted curve at half-maximal effect.
SMILES,IkB signaling,p53ts 32C kill,Peg3 imprint,p53ts 39C tox
CCc1c(C)c2ccc(O)c(CN3CCN(c4ccc(OC)cc4)CC3)c2oc1=O,-3%,?,-14%[10.9 µM],7.9µM*
O=C(O)c1ccc(N[C@H](c2ccccc2)c2ccc3cccnc3c2O)cc1,6%[11.4 µM],-9%[9.22 µM],-11%[10.9 µM],?
CCCN(CCC)C(=O)CSc1c2c(nc3ccc(Cl)cc13)CCCC2,?,20µM*,-15%[10.9 µM],?
COc1cc(NC(=O)c2cc(-c3ccc(Cl)c(Cl)c3)on2)cc(OC)c1OC,11%,-26%,-10%[10.9 µM],20µM*
Cc1ccc(Cl)cc1NC(=O)c1cc2c(=O)n3cccc(C)c3nc2n1C,?,4%,-15%[10.9 µM],-13%
N#Cc1c(C(F)(F)F)cc(-c2cccs2)nc1SCC(=O)Nc1cccc(Cl)c1,1%,-2%,-4%[10.9 µM],-5%
OC(CN1CCNCC1)Cn1c2ccc(Br)cc2c2cc(Br)ccc21 (stereo unspecified),·,?,-42%,13µM*
CN(C)c1ncc2nc(-c3cc(F)cc(F)c3)c(=O)n(Cc3ccc(F)cc3)c2n1,2%[11.4 µM],1%,-2%,-5%
COc1ccc(CCNC(=O)c2ccc3c(c2)nc2n3CCCCC2)cc1OC,?,-14%,-14%[10.9 µM],-9%
Cc1cccc(-n2ncc3c(Nc4c(C)cc(C)cc4C)ncnc32)c1,?,11%,-13%[10.9 µM],-2%
COCCNC(=O)CCCn1c(SCc2ccccc2C)nc2c(sc3ccccc32)c1=O,?,-8%,-11%[10.9 µM],-29%
CCN1CCN(c2csc3ccc(Br)cc3c2=O)CC1,9%,-9%,-16%[10.9 µM],?
CCCS(=O)(=O)c1nc(S(=O)(=O)c2ccc(C)cc2)c(NCC(C)C)s1,1%,15%,-7%[10.9 µM],12%
CCOC(=O)COc1ccc(-c2nnc(-c3ccccc3)o2)cc1,?,10µM*,-95%,?
COC(=O)c1ccc2c(=O)n(CCCCCC(=O)NCc3ccc(Cl)cc3)c(=O)[nH]c2c1,-2%,10%,14%[10.9 µM],-5%
CCCCN(CC)CCCNC(=O)c1ccc2c(c1)N(Cc1ccc(C)cc1)C(=O)c1ccccc1S2,0%,?,-9%[10.9 µM],13µM*
CC(C)=NO[C@@H](C)CN1CCCCc2nc(C)c(C)cc21,·,6%[9.22 µM],·,16%[9.22 µM]
O=C(CN1C(=O)C(c2ccc(F)cc2)=NC12CCCCCC2)Nc1ccc(F)c(Cl)c1,?,20%,-5%[10.9 µM],10µM*
COc1cc(C(=O)Nc2ccc3oc(-c4ccccc4)nc3c2)cc(OC)c1OC,?,?,-5%[10.9 µM],13µM*
Cc1ccc(S(=O)(=O)N[C@@H](Cc2ccccc2)C(=O)CCl)cc1,?,6.3µM*,-32%,3.2µM*
Cc1cc(C(=O)Nc2ccc3c(c2)OCO3)cs1,0%,13µM*,-71%,10µM*
COc1cccc(NC(CNS(=O)(=O)c2ccc(Cl)cc2)c2ccccc2)c1 (stereo unspecified),0%,?,2%[10.9 µM],13µM*
COc1ccc(C(=O)Nc2ccc3c(c2)OCCO3)cc1,·,6.3µM*,·,7.1µM*
C=CCSc1nc2ccccc2n1S(=O)(=O)c1ccc(C)cc1,·,5%,·,8%
COc1ccc(-c2cc(C(=O)Nc3c(C)nn(Cc4ccc(Cl)cc4)c3C)no2)cc1,0%,-14%,-13%,-20%
SMILES,IkB signaling,p53ts 32C kill,Peg3 imprint,p53ts 39C tox
c1ccc(CN2CCN(c3nc4ccccc4n4cnnc34)CC2)cc1,-3%,-13%,-17%,-1%
Cc1ccc2c(c1)c(C)c(C)n2CC(O)CN1CCOCC1 (stereo unspecified),1%,5%,-6%,-9%
CCCN1C(=O)C(O)(CC(=O)c2ccc(C(C)C)cc2)c2ccccc21 (stereo unspecified),?,2%,-1%[10.9 µM],?
COc1cccc(NS(=O)(=O)c2ccc3[nH]c4c(c3c2)CCCCCC4)c1,?,14%,-11%[10.9 µM],20µM*
COc1ccccc1/C=C/c1nc2ccccc2n1C(C)C,-5%,?,-18%[10.9 µM],16µM*
CCCCCCCCC(=O)NCc1cc(OC)c(O)cc1I,?,4%,-7%,32µM*

# Compound activity: PubChem BioAssay, National Center for Advancing Translational Sciences (NCATS)
